Gli-Sufu antag – antagonists of Gli-Sufu signaling; Sufu-KO-LIGHT fibroblasts, Gli luciferase reporter luminescence; inhibition, % at 5 µM; actives 0.74% (n = 340,000);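 active = inhibition above about 55%, limit read from the data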;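 note: 0% = DMSO-treated cells and 100% = wells with medium but no cells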
CSC inhib – cancer stem cell inhibition | cancer stem cell-like cells viability, luminescence | inhibition, % at 7.5 µM | actives 1.1% (n = 300,000) | AID 2717; in the data active = inhibition above about 75%; tested in HMLE shEcad cells
Beta cell apopt – blocks beta cell apoptosis; AID 435005; actives 0.8% (n = 300,000); INS-1E cytokine-induced death, ATP luminescence, 48 h; percent of positive-control rescue, neutral wells zero; protection from apoptosis, % (no concentration beside the values);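 active = Every replicate reaches about 75%, or at least half do and their mean reaches it too, limit read from the data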;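 note: 0% = cytokine-treated negative control wells and 100% = positive control rescue; higher means more ATP so stronger rescue from cytokine killing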
Mdm2 MdmX PPI – human Mdm2/MdmX binding inhibition | O15151+Q00987 | SaOS-2 split-luciferase Mdm2/MdmX complementation, luminescence | inhibition, % at 8 µM | actives 3% (n = 330,000) | AID 485346;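 active = inhibition of at least 50% at 8 µM in the primary screen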
Jurkat NFkB inh – inhibitors of the PMA/ionomycin-induced NF-kB reporter in Jurkat cells | PMA/ionomycin-induced NF-kB luciferase reporter, luminescence | inhibition, % at 4 µM | actives 0.53% (n = 330,000); in the data active = inhibition above about 50%
697 NFkB inh – inhibitors of the PMA/ionomycin-induced NF-kB reporter in 697 B cells; 697 B-cell NF-kB luciferase reporter, 16 h; inhibition, % at 4 µM; actives 0.33% (n = 330,000); AID 435022; in the data active = inhibition above about 35%
Mdm2-MdmX conf – human Mdm2/MdmX binding inhibition, confirmed; shares compounds with Mdm2 MdmX PPI; luminescent assay; inhibition, % at 8 µM; actives 55% (n = 10,000); in the data active = inhibition above about 40%
Full FLuc ctr – full-length luciferase inhibition in Mdm2/MdmX counter-screen. inhibition, % at 8 µM. actives 77% (n = 6,200). SaOS-2 full-length luciferase counterscreen, luminescence. AID 504607. shares compounds with Mdm2 MdmX PPI;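 active = mean inhibition at 8 µM reaching about 37%, which flags the compound as non-specific, limit read from the data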;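 note: p53-null SaOS-2 cells with luciferase driven by a doxycycline-inducible promoter; compound on cells about two nights before reading with doxycycline added after day one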
Active calls of the source: *; . = no result given. Hits are enriched below; roughly 4.5% of the tested compounds scored in any of these assays.

SMILES	Gli-Sufu antag	CSC inhib	Beta cell apopt	Mdm2 MdmX PPI	Jurkat NFkB inh	697 NFkB inh	Mdm2-MdmX conf	Full FLuc ctr
O=C1NCCSC1c1ccccc1 (stereo not drawn)	1	-6	.	24	12	10	.	.
O=C(NC1CCN(S(=O)(=O)c2cccc(Cl)c2)CC1)C1CCCCC1	-9	-5	2	-21	2	-5	.	.
O=C(c1ccccc1)N1CCN(C2CCCCCC2)CC1	6	8	0	20	-24	14	.	.
COC(=O)C1=C(C)N(CC2CC2)C(=NCc2cccc(C(F)(F)F)c2)N[C@H]1c1ccccc1	26	6	-5	54*	3	0	24	.
O=C(NNC(=O)c1ccc(O)c(Cl)c1)c1cccc(S(=O)(=O)N2CCOCC2)c1	5	11	-1	7	7	4	.	.
O=C(O)c1cccc(NC(=S)NC(NC(=O)c2cccc([N+](=O)[O-])c2)C(Cl)(Cl)Cl)c1 (stereo not drawn)	-5	-3	10	16	-4	-28	.	.
O=C(N/N=C/c1ccc2cccnc2c1)c1nc2ccccc2c(=O)[nH]1	-26	-1	6	-21	-16	-32	.	.
CC(C)C1Cc2ccccc2-c2[nH]c(=S)[nH]c(=O)c21 (stereo not drawn)	5	-8	-11	12	-12	13	.	.
CCCCCc1cc(=O)oc2c(C(CCN(CC)CC)c3ccc(N(C)C)cc3)c(OC)cc(OC)c12 (stereo not drawn)	3	27	5	90*	-4	17	25	.
CN1CC(=O)N2C(c3ccc(Cl)cc3)c3[nH]c4ccccc4c3C[C@H]2C1=O (stereo partly drawn)	10	8	-2	52*	-11	21	14	.
CC(Sc1nnc(C2CC2)n1C1CC1)C(=O)Nc1ccccc1C#N (stereo not drawn)	4	.	0	9	7	-12	.	.
Cc1nnc2ccc(-c3ccc(NC(=O)c4ccco4)cc3)nn12	13	8	1	20	-1	8	.	.
Cc1ccc(C)c(C(=O)Nc2cc(C)nn2-c2nc(C)cc(C)n2)c1	10	41	2	57*	24	-12	39	60*
COc1ccc(NC(=O)Cn2nnc(C(=O)NCc3ccc4c(c3)OCO4)c2N)cc1	-5	2	-6	42	-3	-11	.	.
NC(=O)c1nsc(C(=O)N(c2ccccc2F)C(C(=O)NCc2ccc(F)cc2)c2ccc(O)cc2)c1N (stereo not drawn)	25	.	10	65*	38	35	63*	81*
NC(=O)c1sc2nc3c(c(-c4ccco4)c2c1N)CCCC3	-20	-7	-11	61*	8	7	67*	37*
CCOc1cc(-c2cc(-c3ccc(N)cc3)nc(N)c2C#N)ccc1O	2	37	0	51*	-11	26	26	124*
O=C1[C@H](Oc2ccccc2)[C@@H](c2ccccc2)N1c1ccncc1	-10	.	.	50*	.	-10	-1	.
CC(=O)CC(c1ccccc1)S(=O)(=O)c1ccc([N+](=O)[O-])cc1 (stereo not drawn)	-10	-7	-1	11	14	3	.	.
Cc1ccc(C)c(NC(=O)Cn2nnc(-c3ccc(N4CCOCC4)cc3)n2)c1	-26	8	-1	83*	-30	-8	38	83*
CCOc1ccc(S(=O)(=O)N2CCN(C(=O)c3cc([N+](=O)[O-])ccc3N3CCOCC3)CC2)cc1	3	.	-7	60*	39	22	28	.
CCc1ccc(CCC(=O)N2CCN(S(=O)(=O)c3sc(C(=O)O)c(C)c3C(=O)O)CC2)cc1	11	.	.	.	.	.	.	.
COc1ccc2[nH]c3nc(SCc4nnc(-c5ccccc5)o4)nnc3c2c1	-1	6	7	10	19	-31	.	.
Cc1ccc(CNC(=O)CN2C(=O)COc3ccc(S(=O)(=O)N4CCCCC4)cc32)o1	-7	-20	-4	-1	3	-12	.	.
COc1ccc(N2CCN(C(=O)c3ccc(CS(=O)Cc4ccc(C)cc4)o3)CC2)cc1 (stereo not drawn)	-23	-4	-2	10	12	-5	.	.

From PubChem BioAssay
